Measured values taken from the supplement of paper PMC10849652.
The full data set covers some 7,900 targets. This sample favours those with a hit. About 0.6% of all pairs of compound and target were hits.

compound: O=C1NC(=O)C(c2cnc3ccccn23)=C1c1cn2c3c(cc(F)cc13)CN(C(=O)N1CCCCC1)CC2; assay: log2 fold change, soluble protein after heating vs DMSO (PISA); higher = thermal stabilisation; K562 cells, 10 uM, 30 min; active = over 0.2 and 3.5 SD of the protein, either way, in both replicates (recomputed)
Summary of the method: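 K562 cells at 2×10^6 cells/mL were treated for 30 min with 10 μM compound, and aliquots were heated for 3 min over 48°C-58°C before pooling. Extraction used PBS with 0.5% NP-40 at 4°C, and soluble protein was the supernatant after 21,000xg for 90 min, measured by TMTpro 16plex LC-MS/MS with channel sums equalised. Thermal stability values, relative to control samples and from duplicates, are log2 fold changes.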

Chain of UniProt Q9UBV8 (Q9UBV8 whole entry, looked up): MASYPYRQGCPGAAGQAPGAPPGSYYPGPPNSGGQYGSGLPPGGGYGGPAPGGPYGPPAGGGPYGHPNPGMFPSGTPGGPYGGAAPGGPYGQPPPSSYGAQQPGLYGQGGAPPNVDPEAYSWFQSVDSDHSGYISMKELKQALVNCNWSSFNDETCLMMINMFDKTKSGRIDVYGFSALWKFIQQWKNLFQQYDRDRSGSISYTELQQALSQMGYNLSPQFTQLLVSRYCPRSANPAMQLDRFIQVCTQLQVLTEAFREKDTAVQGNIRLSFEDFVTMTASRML
Chain of UniProt Q9Y5K3 (Q9Y5K3 whole entry, looked up): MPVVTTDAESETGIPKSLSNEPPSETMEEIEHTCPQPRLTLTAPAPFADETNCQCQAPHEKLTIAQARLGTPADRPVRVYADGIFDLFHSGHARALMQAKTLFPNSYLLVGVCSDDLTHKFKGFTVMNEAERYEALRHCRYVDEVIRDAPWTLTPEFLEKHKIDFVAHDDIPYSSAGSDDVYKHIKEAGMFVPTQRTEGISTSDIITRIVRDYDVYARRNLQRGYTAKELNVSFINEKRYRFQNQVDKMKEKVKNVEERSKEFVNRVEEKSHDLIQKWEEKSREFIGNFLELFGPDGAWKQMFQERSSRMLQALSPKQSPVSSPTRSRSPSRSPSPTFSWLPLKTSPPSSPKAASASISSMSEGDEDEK
Chain of UniProt P51665 (P51665 whole entry, looked up): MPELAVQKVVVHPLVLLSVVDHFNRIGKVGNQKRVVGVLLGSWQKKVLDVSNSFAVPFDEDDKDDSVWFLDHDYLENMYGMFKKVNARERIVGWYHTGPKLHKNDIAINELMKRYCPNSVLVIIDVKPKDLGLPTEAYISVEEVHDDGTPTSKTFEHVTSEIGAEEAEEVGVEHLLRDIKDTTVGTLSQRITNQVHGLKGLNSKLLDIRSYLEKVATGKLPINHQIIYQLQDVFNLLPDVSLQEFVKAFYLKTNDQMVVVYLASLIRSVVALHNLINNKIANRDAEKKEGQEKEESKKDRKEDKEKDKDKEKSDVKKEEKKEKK
Chain of UniProt P05423 (P05423 whole entry, looked up): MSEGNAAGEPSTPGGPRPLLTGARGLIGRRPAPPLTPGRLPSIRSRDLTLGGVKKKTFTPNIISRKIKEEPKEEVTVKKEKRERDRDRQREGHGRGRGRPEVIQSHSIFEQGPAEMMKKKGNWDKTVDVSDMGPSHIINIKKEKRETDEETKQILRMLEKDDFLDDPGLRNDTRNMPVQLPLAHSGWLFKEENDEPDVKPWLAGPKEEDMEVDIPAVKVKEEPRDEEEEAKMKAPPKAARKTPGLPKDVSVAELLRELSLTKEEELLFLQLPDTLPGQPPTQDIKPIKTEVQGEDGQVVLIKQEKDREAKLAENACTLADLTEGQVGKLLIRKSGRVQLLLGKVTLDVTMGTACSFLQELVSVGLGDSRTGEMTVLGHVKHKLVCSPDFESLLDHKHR
Chain of UniProt Q32M88 (Q32M88 whole entry, looked up): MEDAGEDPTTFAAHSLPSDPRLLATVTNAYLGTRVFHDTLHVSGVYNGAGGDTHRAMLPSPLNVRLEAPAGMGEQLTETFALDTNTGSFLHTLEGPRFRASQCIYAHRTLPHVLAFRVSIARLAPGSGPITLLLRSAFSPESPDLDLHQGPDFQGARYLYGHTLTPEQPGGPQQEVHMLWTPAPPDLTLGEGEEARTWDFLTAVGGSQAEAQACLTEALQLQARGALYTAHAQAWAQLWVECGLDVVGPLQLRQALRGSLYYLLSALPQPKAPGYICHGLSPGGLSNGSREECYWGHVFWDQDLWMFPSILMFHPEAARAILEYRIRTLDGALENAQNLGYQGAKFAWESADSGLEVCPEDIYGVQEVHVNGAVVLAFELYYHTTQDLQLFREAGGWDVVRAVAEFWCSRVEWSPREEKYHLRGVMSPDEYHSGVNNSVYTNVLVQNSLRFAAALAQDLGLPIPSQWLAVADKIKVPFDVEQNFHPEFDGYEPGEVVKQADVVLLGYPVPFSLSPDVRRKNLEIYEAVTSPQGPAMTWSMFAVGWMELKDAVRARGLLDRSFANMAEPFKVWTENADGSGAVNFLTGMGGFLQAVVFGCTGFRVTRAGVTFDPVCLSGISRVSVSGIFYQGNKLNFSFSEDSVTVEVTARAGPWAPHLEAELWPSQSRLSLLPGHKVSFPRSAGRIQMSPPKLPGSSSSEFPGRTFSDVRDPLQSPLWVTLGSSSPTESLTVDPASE
Chain of UniProt Q86T03 (Q86T03 whole entry, looked up): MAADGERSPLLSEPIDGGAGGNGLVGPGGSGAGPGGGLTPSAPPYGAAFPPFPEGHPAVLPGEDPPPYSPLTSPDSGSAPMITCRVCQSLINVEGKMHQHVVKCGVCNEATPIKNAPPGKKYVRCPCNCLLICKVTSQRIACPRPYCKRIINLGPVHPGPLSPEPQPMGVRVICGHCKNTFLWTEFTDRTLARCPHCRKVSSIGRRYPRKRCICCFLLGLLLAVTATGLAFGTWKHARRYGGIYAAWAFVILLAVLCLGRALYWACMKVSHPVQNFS
Chain of UniProt O96011 (O96011 whole entry, looked up, change not shown): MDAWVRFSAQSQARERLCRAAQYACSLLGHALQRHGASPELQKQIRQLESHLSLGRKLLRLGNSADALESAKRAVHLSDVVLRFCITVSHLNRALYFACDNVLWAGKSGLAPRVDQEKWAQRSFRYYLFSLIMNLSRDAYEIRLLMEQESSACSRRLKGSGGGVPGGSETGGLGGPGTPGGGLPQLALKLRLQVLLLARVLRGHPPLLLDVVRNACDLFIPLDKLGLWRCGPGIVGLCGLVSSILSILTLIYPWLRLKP
Chain of UniProt Q13362 (Q13362 whole entry, looked up): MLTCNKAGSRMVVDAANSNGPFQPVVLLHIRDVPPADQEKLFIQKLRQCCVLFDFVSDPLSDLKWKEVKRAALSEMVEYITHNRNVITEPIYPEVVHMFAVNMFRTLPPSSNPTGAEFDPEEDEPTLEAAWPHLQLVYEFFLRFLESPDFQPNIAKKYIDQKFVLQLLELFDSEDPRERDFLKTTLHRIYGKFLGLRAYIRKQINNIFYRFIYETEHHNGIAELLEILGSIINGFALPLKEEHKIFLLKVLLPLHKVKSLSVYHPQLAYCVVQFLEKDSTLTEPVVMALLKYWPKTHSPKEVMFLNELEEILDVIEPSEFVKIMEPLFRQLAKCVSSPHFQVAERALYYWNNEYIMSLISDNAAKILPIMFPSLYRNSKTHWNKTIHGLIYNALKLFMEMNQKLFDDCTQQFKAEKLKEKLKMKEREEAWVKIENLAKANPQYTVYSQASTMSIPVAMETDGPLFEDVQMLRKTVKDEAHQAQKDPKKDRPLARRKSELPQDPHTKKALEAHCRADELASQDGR
Chain of UniProt Q8N165 (Q8N165 whole entry, looked up): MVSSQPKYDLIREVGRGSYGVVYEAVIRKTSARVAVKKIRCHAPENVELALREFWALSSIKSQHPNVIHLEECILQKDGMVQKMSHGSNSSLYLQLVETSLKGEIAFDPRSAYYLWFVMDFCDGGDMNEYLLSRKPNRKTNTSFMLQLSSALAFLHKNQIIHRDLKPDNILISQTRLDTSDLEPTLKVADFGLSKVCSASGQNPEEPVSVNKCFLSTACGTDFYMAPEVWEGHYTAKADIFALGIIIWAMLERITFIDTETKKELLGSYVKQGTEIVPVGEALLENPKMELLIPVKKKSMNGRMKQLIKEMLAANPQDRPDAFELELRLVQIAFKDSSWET
Chain of UniProt Q9UG56 (Q9UG56 whole entry, looked up): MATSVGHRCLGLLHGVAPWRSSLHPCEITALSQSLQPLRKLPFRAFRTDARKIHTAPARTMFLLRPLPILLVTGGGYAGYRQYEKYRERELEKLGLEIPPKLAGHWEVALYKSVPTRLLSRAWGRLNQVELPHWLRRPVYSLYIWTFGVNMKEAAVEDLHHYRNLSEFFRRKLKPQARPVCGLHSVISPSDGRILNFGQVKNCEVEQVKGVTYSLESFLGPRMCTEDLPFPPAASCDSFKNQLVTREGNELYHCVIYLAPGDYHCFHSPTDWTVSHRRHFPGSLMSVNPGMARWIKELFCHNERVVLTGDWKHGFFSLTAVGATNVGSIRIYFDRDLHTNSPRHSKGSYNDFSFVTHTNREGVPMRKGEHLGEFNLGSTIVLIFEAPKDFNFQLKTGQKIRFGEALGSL
Chain of UniProt Q15126 (Q15126 whole entry, looked up): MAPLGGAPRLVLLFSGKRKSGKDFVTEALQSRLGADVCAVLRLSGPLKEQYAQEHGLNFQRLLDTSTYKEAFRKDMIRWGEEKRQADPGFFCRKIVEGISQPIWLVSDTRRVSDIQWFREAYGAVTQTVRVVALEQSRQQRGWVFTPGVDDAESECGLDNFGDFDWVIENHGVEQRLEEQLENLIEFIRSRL
Chain of UniProt Q12974 (Q12974 whole entry, looked up): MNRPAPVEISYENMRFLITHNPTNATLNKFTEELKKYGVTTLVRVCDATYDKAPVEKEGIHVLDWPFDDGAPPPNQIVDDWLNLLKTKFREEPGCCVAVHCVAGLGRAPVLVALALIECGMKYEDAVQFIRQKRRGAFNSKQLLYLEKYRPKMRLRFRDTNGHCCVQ
Chain of UniProt Q8WUK0 (Q8WUK0 whole entry, looked up): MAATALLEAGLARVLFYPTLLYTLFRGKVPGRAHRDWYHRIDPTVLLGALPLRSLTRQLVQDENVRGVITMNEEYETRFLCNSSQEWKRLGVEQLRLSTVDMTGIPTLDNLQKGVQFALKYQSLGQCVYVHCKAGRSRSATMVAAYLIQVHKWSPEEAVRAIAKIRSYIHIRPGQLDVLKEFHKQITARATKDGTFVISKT
Chain of UniProt Q6EEV4 (Q6EEV4 whole entry, looked up): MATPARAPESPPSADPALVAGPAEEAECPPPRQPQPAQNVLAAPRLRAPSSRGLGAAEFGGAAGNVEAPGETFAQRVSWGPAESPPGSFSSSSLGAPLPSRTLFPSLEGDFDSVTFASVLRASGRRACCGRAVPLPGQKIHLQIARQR
Chain of UniProt O43924 (O43924 whole entry, looked up): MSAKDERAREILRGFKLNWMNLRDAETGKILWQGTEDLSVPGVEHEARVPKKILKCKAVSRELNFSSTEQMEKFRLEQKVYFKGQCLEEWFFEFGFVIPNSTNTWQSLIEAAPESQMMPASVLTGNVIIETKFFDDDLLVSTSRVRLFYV

log2 fold change, inactive:
POLR3D (UniProt P05423) 0.032
PRKCA (UniProt P17252) -0.205
POLR2C (UniProt P19387) -0.023
PRKD2 isoform 3 (UniProt Q9BZL6) -0.014
PHKA2 (UniProt P46019) -0.013
POLR2M (UniProt Q6EEV4) -0.122
PGGHG (UniProt Q32M88) -0.076
PTPMT1 (UniProt Q8WUK0) -0.015
PEX11B (UniProt O96011) 0.035
PDIK1L (UniProt Q8N165) 0.019
PCYT1B (UniProt Q9Y5K3) -0.231
PTP4A2 (UniProt Q12974) -0.168
PEF1 (UniProt Q9UBV8) -0.103
PHKA1 (UniProt P46020) 0.027
PISD (UniProt Q9UG56) -0.097
PDE6D (UniProt O43924) 0.009
PSMD7 (UniProt P51665) 0.051
PNN (UniProt Q9H307) 0.106
PBX2 (UniProt P40425) -0.168
PPP2R5C isoform 4 (UniProt Q13362) -0.022
PIP4P1 isoform 2 (UniProt Q86T03) 0.043
QKI (UniProt Q96PU8) -0.071
PMVK (UniProt Q15126) 0.048
